# From PubChem BioAssay
# MCF10A rereplic = induces DNA re-replication in MCF 10a normal breast cells | MCF 10A DNA re-replication, Hoechst nuclear intensity, 48 h | Potency, µM (doses to about 46.1 µM), for the others: top-dose activity, positive = re-replication, actives largely listed as activators | 350,000 compounds, 2.9% hits | AID 624296; also: % of control where 0% means no effect; nearly all actives have a fitted effect of over 50% in size
# KB-V1 MDR tox = KB-V1 MDR subline cytotoxicity | KB-V1 MDR cells viability, CellTiter-Glo, 72 h | Potency, µM (top dose mostly 46.1 µM), actives largely listed as cytotoxic | AID 1347076 | 400,000 compounds, 3.4% hits; also: % is scaled to controls: 0 for no effect and ±100 for the full control effect; nearly all actives have a fitted effect of over 60% in size
#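 Compound-treated KB-V1 multidrug-resistant cells, 72 h, 37 degrees C; viability by CellTiter-Glo. Fitted qHTS curves give the values.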
# SW480 rerep = induces DNA re-replication in SW480 colon adenocarcinoma cells; SW480 DNA re-replication, Hoechst DNA content imaging, 48 h; 340,000 compounds, 1.8% hits; Potency, µM (top dose mostly 46.1 µM), for inactives: top-dose re-replication activation, hits mostly activators; AID 624297; also: % of control where 0% means no effect; nearly all actives have a fitted effect of over 55% in size
#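 Per well, 250 cells were exposed to pinned compound for 48 hr. Nuclear DNA was visualised with Hoechst (40 min, 37 C) and total object intensity recorded by fluorescence scanning.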
# HT1080 IDH1KD tx = HT-1080 IDH1 knockdown cell toxicity (counter line) | Potency, µM (titrated, usually from 46.1 µM), for inactives: top-dose activity, negative = toxicity, usual class: cytotoxic | 360,000 compounds, 2% hits | HT-1080 IDH1 knockdown viability, ATP luminescence, 48 h;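 also: 0% = DMSO wells and -100% = cell-free medium wells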
#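 Cytotoxicity counter-line: IDH1KD HT-1080, 48 h, CellTiter-Glo. Curves classed by r2, magnitude and activity.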
# KB-3-1 tox = kills parental KB-3-1 adenocarcinoma cells. AID 1347075. Potency, µM (top dose mostly 46.1 µM), actives largely listed as cytotoxic. 400,000 compounds, 1.4% hits. KB-3-1 viability, CellTiter-Glo ATP luminescence, 72 h; also: % is scaled to controls: 0 for no effect and ±100 for the full control effect; nearly all actives have a fitted effect of over 60% in size
#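 72 h, 37 °C compound treatment of KB-3-1 parental cells; CellTiter-Glo added, 10 min, luminescence read. Data corrected against DMSO-only plates and normalized before curve fitting.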
# HT1080-NT tox = kills 2HG-producing HT-1080-NT fibrosarcoma cells; HT-1080-NT fibrosarcoma viability, CellTiter-Glo ATP luminescence, 48 h; Potency, µM (highest dose often 46.1 µM), for inactives: at the highest dose activity, negative = less viability, most hits filed as cytotoxic; 360,000 compounds, 1.6% hits; AID 686970;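 also: NT is the 2HG producing partner of a matched IDH1 knockdown line; 0% = DMSO-treated cells and -100% = media-only wells without cells; nearly all actives have a fitted effect of over 55% in size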
#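 Viability by CellTiter-Glo luminescence after 48 h compound exposure at 37C of HT-1080-NT cells (750/well, RPMI, 5% FBS). % activity scaled between DMSO wells and medium-only wells, then curve-fitted and categorized by curve class.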
# Starred values were filed as active, the others as inactive; i = inactive; ? = inconclusive; . = no result given; ! = a repeat was not active. In the library only some 8% were active in any assay of this set; here they are far more common. Calls follow the shape of the dose curve; as a rule, active = well fitted curve in the direction sought with a large enough effect; inconclusive = small, poorly fitted or top-dose-only effect, or another doubt; inactive = no such curve, though single readings can be large; an effect the other way counts as inactive or inconclusive. Potency is read from the fitted curve at half-maximal effect.
SMILES,MCF10A rereplic,KB-V1 MDR tox,SW480 rerep,HT1080 IDH1KD tx,KB-3-1 tox,HT1080-NT tox
COCCN1CCN(c2cc(-c3ccccc3)nc3cc(-c4cccc(F)c4)nn23)CC1,21µM*,i,?,?,i,?
CC(C)CC1C(=O)N(Cc2cn(CCC3OCCCO3)nn2)CCS(=O)(=O)N1Cc1ccc(-c2ccccc2)cc1 (stereo not given),.,i,.,-1%,i,1%
CC(O)CC(C(=O)NNc1ccccc1)C(=O)NNc1ccccc1 (stereo not given),?,i,0%,2.3µM*,?,1.3µM*
CC(Oc1cccc(Br)c1)C(=O)NNC(=O)c1ccccn1 (stereo not given),16%,?,?,?,?,?
Cc1ccc2c(=O)cc(C(=O)Nc3ccc(S(=O)(=O)N(C)Cc4ccccc4)cc3)oc2c1,.,i,.,.,i,.
COc1ccc(NC(=O)c2ccc(COc3ccccc3Br)o2)cc1OC,12µM*,i,5%,-33%,?,-16%
COc1ccccc1NC(=O)N1CCC(CN2CCc3ccccc3C2)CC1,.,i,.,.,i,.
O=C(Nc1nnc(SCc2cccc(F)c2)s1)c1ccco1,0.29µM*,i,-76%,4%,i,2%
C=CCN(c1ccccc1)S(=O)(=O)c1cccc(C(=O)N2CC(C)CC(C)C2)c1 (stereo not given),10µM*,7.3µM*,?,?,?,-24%
COc1cccc(N=Nc2c(N)[nH][nH]c2=O)c1,18%,18µM*,-4%,-2%,i,-11%
COc1ccc(C=C(C(=O)c2ccccc2)c2ccccc2)cc1,.,?,.,-1%,?,-31%
CCCN1CCC(=NNc2ccc(S(=O)(=O)N3CCOCC3)cc2[N+](=O)[O-])CC1,7.3µM*,7.3µM*,7.3µM*,15µM*,4.6µM*,?
O=C(c1ccccc1)c1ccc(OCC(O)CNCc2cccc(Cl)c2)cc1 (stereo not given),21µM*,i,-3%,?,i,?
O=[N+]([O-])c1ccc(N/N=C\c2cccnc2)nc1,0%,i,-69%,7%,i,3%
Cc1cccc(Sc2nc(-c3ccccc3)ccc2C#N)c1,10%,?,-4%,-9%,i,-9%
COc1ccc(Nc2nc3cc(-c4sccc4C)sc3c(=O)n2C)cc1OC,.,6.5µM*,.,1.3µM*,5.8µM*,?
COC(=O)c1cccc(NC(=O)/C=C/c2ccc3c(c2)OCO3)c1,?,?,-7%,?,5.8µM*,?
Cc1ccc2nc(N3C(=O)C(O)=C(C(=O)c4ccc(C)o4)C3c3ccco3)sc2c1 (stereo not given),18µM*,i,10%,12%,i,4%
COc1ccc(SC[C@H](C)CN2CC[C@H](NC(=O)OCc3ccccc3)CCC2=O)cc1,?,12µM*!,0%,-15%,15µM*!,-1%
COC(=O)c1ccc(Cn2c(SCc3cccc(C)c3)nc3ccncc32)cc1,.,i,.,.,i,.
CCCNC(=O)C1CCC(Cn2c(=O)c3sccc3n(CC(=O)N(CC)CC)c2=O)CC1 (stereo not given),.,?,.,.,i,.
CCC(C)n1c(SCC(=O)NCCc2ccc(S(N)(=O)=O)cc2)nc2ccsc2c1=O (stereo not given),-3%,i,8%,9%,i,6%
CCOc1cccc2sc(N(CCN(C)C)C(=O)c3cc4ccccc4cc3OC)nc12,22%,i,81%,21µM*,i,?
CCOC(=O)Cc1c(C)nc2c(-c3ccc(Cl)cc3)c(C)[nH]n2c1=O,-6%,?,2%,10µM*,?,13µM*
CCOC(=O)Cn1c(=O)n(C2CCCCC2)c2nc(-c3ccc(CC)cc3)nc(C(N)=O)c21,.,i,.,.,8.2µM*,.
Cc1ccc(NC(=O)C2C3C=CC4(O3)C2C(=O)N(CCCN2CCOCC2)C4C(=O)NC2CCCCC2)cc1Cl (stereo not given),-23%,i,-15%,-1%,?,2%
O=[N+]([O-])c1ccc(CNc2ccc(Cl)cc2)s1,-10%,i,-7%,-20%,i,5%
